Our source for the IFI values is ChEMBL document CHEMBL1157539, “Thousands of chemical starting points for antimalarial lead identification” (Nature, 2010).

Whole data set: some 13,000 compounds, median “IFI” near 4, cut for the highest 2% near 17. Many of the other results were omitted from the sample, so the highest values are more common in it than they were.

This test can be described thus: GSK_TCMDC: Inhibition Frequency Index (IFI). The number of non-kinase HTS assays where a compound showed > 50 % inhibition, expressed as a percentage of the number of such assays in which the compound was tested. The format is functional.
Compound `NCC1CCCN1Cc1cccc(-c2cccc(-c3nc4cc(F)ccc4[nH]3)c2)c1` (stereo unspecified) showed an IFI of 5%.
Next, `CCN(CC)/C(=N\CCCCCC/N=C(\NC(=N)c1ccc(Cl)cc1)N(CC)CC)NC(=N)c1ccc(Cl)cc1`: 12.2%; `CN(C)Cc1cccc(-c2cc3c(-c4cnn(C)c4)c(Cl)cnc3[nH]2)c1`: 22.2%.
Take `O=C(N[C@@H](Cc1ccccc1)[C@H](O)CNCCC(F)(F)F)c1cccc(CCC2CC2)c1`: the IFI is 6.1%.
For the compound `CCc1cn(CCOC)c2ccc(C(=O)N[C@@H](Cc3ccccc3)[C@H](O)CNC(C)(C)CCCC(C)C)cc12`, the IFI was found to be 5.07%.
The compound `Cc1cc(C(=O)NC2CCN(CC3(c4ccccc4)CCCCC3)CC2)on1` yielded an IFI of 6.38%.
Next, `COc1cccc(CCNc2nc(NCc3ccccc3)c3cc(OC)c(OC)cc3n2)c1`: 5.93%; `Cc1cc(=O)[nH]c(-n2nc(C)cc2NC(=O)C(c2ccccc2)c2ccccc2)n1`: 10.4%.
Next, `CC(C)C[C@H](NC(=O)c1cc2ccccc2s1)C(=O)N[C@H]1CCN(Cc2ccc(OCCCN(C)C)c(Cl)c2)C1`: 17.2%; `CCC(C)Oc1ccc(CCCON2C(N)=NC(N)=NC2(C)C)cc1` (stereo unspecified): 5.76%.
The compound `Cc1ccccc1C1CCN(C2CCC(NC(=O)/C=C/c3ccc4c(c3)OC(F)(F)O4)CC2)CC1` (stereo unspecified) had an IFI of 17.2%.
Consider `O=C(NCCCCN1CCC(c2ccc3c(c2OCCCO)CCCC3)CC1)c1ccc(-c2ccc(C(F)(F)F)cc2)c(CO)c1`, for which the IFI is 10.1%.
The compound `Cc1cc(N[C@@H](Cc2ccccc2)C(=O)NCc2cccc(F)c2)nc(NCCCOC(C)C)n1` returned an IFI of 18.2%.
In turn, `Cc1cc(N[C@@H](Cc2ccccc2)C(=O)NCCc2ccccc2)nc(NCC2CCCCC2)n1` returned an IFI of 11.4%.
For `O=C(Nc1ccc(F)cc1)c1cnc(N2CCN(c3ccncc3)CC2)c(Cl)c1` the value was 8.51%; for `O=C(Nc1ccc(Cl)c(C(F)(F)F)c1)NC1CCN(CCCCCNC(=O)C2CC2c2ccc(Cl)c(Cl)c2)CC1` (stereo unspecified), 17.1%.
`O=C(Nc1ccc(Cl)cc1)c1cc(Cl)cc2nc(C(F)(F)F)[nH]c12` returned an IFI of 27.1%.
For the compound `Cc1c(Cl)cccc1N=C(S)NN=Cc1ccccn1`, the IFI is 6.3%.
`CC(C)(C)CCN1CCC(CNC(=O)c2cc(-c3cccc(C(F)(F)F)c3)cs2)C1` (stereo unspecified) had an IFI of 10%.
Next, `C[C@H](Cc1ccc(CCc2ccc(C[C@@H](C)NC[C@H](O)c3cccc(Cl)c3)cc2)cc1)NC[C@H](O)c1cccc(Cl)c1`: 21.6%; `Cc1ccc2cc(NCCCCCCCCON3C(N)=NC(N)=NC34CCCCC4)ccc2n1`: 11.6%; `CC1(C)N=C(NC(=O)Nc2ccc([N+](=O)[O-])cc2)N=C(N)N1OCc1cccc2ccccc12`: 1.46%.
With `CCn1c(-c2nonc2N)nc2c(-c3cccc(NC(=O)Nc4ccc5c(c4)CCC5)c3)ncc(OCCCN)c21`, the IFI is 14.8%.
Turning to `Nc1nc2c(ncn2COC(COCc2ccccc2)COCc2ccccc2)c(=O)[nH]1.Nc1nc2ncn(COC(COCc3ccccc3)COCc3ccccc3)c2c(=O)[nH]1`, the IFI was determined as 0%.
As to `CC(C)Oc1cc(-c2ccc(S(C)(=O)=O)cc2)nc(N(Cc2cccc(F)c2F)Cc2cccc(F)c2F)n1`, the IFI is 0%.
The compound `CCCCNCc1ccc(-c2nc(CN(CCCn3ccnc3)C(=O)C3COc4ccccc4O3)cs2)cc1` (stereo unspecified) gave an IFI of 4.93%.
